Data: PubChem BioAssay AID777 (Sanford-Burnham Center for Chemical Genomics, 2007)
Out of some 96,000 compounds screened, about 19,000 (20%) were called active. These entries were drawn from the full list. Unmarked numbers belong to inactive results.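 The calls were made as follows: active = blocking of liver enzyme CYP2C9 beyond about 50% at 5 µM (limit read from the data); inactive = the rest.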

Molecular target: Cytochrome P450 2C9 (Homo sapiens) (UniProt P11712)
Assay: blockers of cytochrome P450 2C9 activity – biochemical, luminescence, ADME assay, primary screen (AID 777)
Conditions: CYP2C9 Supersomes, luciferin-H conversion, at 5 µM, active compounds read high

Sequence of Cytochrome P450 2C9 (Homo sapiens) (P11712 whole entry, looked up): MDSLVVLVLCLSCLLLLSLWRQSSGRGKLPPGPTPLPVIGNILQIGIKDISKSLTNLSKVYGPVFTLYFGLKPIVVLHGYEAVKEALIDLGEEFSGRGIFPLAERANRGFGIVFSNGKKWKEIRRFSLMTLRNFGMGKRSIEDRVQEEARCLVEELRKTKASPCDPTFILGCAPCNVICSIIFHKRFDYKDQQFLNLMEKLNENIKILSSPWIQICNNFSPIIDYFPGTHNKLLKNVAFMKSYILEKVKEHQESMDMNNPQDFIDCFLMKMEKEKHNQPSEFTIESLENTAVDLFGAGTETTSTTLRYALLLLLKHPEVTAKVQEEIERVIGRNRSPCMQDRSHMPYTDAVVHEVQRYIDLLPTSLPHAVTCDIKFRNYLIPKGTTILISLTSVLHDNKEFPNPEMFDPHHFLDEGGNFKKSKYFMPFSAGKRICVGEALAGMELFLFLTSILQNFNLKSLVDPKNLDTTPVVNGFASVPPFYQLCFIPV

With `COc1cccc(NC(=O)c2nn(C34CC5CC(CC(C5)C3)C4)cc2[N+](=O)[O-])c1` as the compound, how does the inhibition read?
Its inhibition is 11.2%.

With `O=C(CCCn1c(SCC(=O)c2ccccc2)nc2ccccc2c1=O)NCC1CCCO1` (configuration not stated) as the compound, how does the inhibition read?
The inhibition was 91.9% (active).

For `OC(COc1cccc(OCC(O)CN2CCCC2)c1)CN1CCCC1` (configuration not stated), which inhibition is on record?
The inhibition was 15.5%.

How did the inhibition turn out when `O=C(CSCc1ccccc1Cl)NNC(=O)c1ccccc1` was run?
Its inhibition is -1.6%.

How did the inhibition turn out when `COCCCNC(NC(=O)c1ccc(C)cc1)C(Cl)(Cl)Cl` (configuration not stated) was run?
Its inhibition is 4.7%.

Which inhibition does the source give for `CC(C)c1ccc(C(=O)NCCCc2ccccc2)cc1` here?
Its inhibition is 37.2%.

Which inhibition does the source give for `CN(c1ccc(C(=O)NCc2ccccn2)cc1)S(C)(=O)=O` here?
Its inhibition is -10.8%.

How did the inhibition turn out when `CC1CC(C)CN(CC(=O)N2c3ccccc3CCc3ccccc32)C1` (configuration not stated) was run?
Its inhibition is -3.1%.

How did the inhibition turn out when `Cc1c(C#N)c2ncn(CC#N)c(=O)c2n1-c1ccccc1` was run?
The inhibition was -15.9%.

How did the inhibition turn out when `CCOC(=O)N1CCC(N(CCOC)C(=O)Nc2ccc(C)c(C)c2)CC1` was run?
The inhibition was -10.6%.

Which inhibition does the source give for `CCCc1cc(=O)[nH]c(SCC(=O)c2cc(C)n(CCC)c2C)n1` here?
The inhibition was 5.3%.

`Cc1noc(C)c1C(=O)OCC(=O)/C=C1\N(C)c2ccccc2C1(C)C` was tested. Which inhibition did it give?
Its inhibition is 55.7% (active).

How did the inhibition turn out when `COc1cc(OC)cc(-c2nc3nc(C)c(CCC(=O)NCc4ccco4)c(C)n3n2)c1` was run?
The inhibition was 15.8%.

For `CC(C)NS(=O)(=O)c1ccc(CCC(=O)N2CCOCC2)cc1`, which inhibition is on record?
The inhibition was 0%.

`Fc1ccccc1OCCSc1nc2ccccc2o1` was tested. Which inhibition did it give?
The inhibition was 21.5%.

Which inhibition does the source give for `O=C(CSc1nnc2ccccn12)c1ccccc1` here?
The inhibition was -8.3%.

How did the inhibition turn out when `Cc1ccc(F)cc1NC(=O)c1cccc(N(C)C)c1` was run?
Its inhibition is -1.6%.

`O=C(NCCN=C1NS(=O)(=O)c2ccccc21)c1ccc(S(=O)(=O)N2CCOCC2)cc1` was tested. Which inhibition did it give?
The inhibition was 46.2%.

How did the inhibition turn out when `COc1ccc(CCNC(=O)c2ccco2)cc1` was run?
Its inhibition is 8.8%.

`CC(C)NC(=O)C(=O)NCCN1CCN(S(=O)(=O)c2ccc(Cl)cc2)CC1` was tested. Which inhibition did it give?
Its inhibition is 20.7%.

With `Cc1ccc(-n2c(Cc3cccs3)nnc2SCC(=O)OC(C)C)cc1` as the compound, how does the inhibition read?
Its inhibition is 67.5% (active).

`O=C(c1ccc(F)cc1)c1c[nH]c(C(=O)NCc2cccnc2)c1` was tested. Which inhibition did it give?
Its inhibition is 45.9%.

How did the inhibition turn out when `CCCCOc1ccc(-c2nnc(-c3ccco3)o2)cc1` was run?
Its inhibition is 19.4%.

How did the inhibition turn out when `CCCCC(=O)N(c1ccc(OC)cc1)C1C=CS(=O)(=O)C1` (configuration not stated) was run?
The inhibition was 25.7%.

`CCOc1ccc2c(c1)cc(CN(C(=O)CC)C1CCCCC1)c1nnnn12` was tested. Which inhibition did it give?
The inhibition was 35.6%.

Which inhibition does the source give for `COC(=O)c1ccc(NC(=O)CSc2nnc(Cc3cccn3C)n2-c2ccc(F)cc2)cc1` here?
Its inhibition is 19.2%.

`Cc1ccc(C(=O)/C=C/c2c(C)nn(-c3ccccc3)c2Cl)cc1` was tested. Which inhibition did it give?
Its inhibition is 90.4% (active).

For `CCCC(=O)Nc1ccc(Cl)c(NC(=O)c2ccc(Br)o2)c1`, which inhibition is on record?
Its inhibition is 16.1%.

For `Cc1c(C#N)c(NC(=O)c2ccccc2)n(Cc2ccccc2)c1C`, which inhibition is on record?
Its inhibition is 60.7% (active).

How did the inhibition turn out when `CCCNC(=O)c1ccc(Cl)c(Cl)c1` was run?
The inhibition was -10.8%.

With `Nc1nonc1-c1noc(-c2ccc(Br)o2)n1` as the compound, how does the inhibition read?
The inhibition was 2.6%.

For `CCOC(=O)c1sc(NC(=O)CSc2ncccn2)c(C#N)c1C`, which inhibition is on record?
Its inhibition is 45.3%.

With `O=C(CCCCCn1c(=O)[nH]c2ccccc2c1=O)NCCc1c[nH]c2ccccc12` as the compound, how does the inhibition read?
Its inhibition is 63.8% (active).

How did the inhibition turn out when `COc1ccc(C2CC(=O)Nc3sc(=N)c4c(N)c(C#N)c(N)nc4c32)cc1OC` (configuration not stated) was run?
The inhibition was 41.6%.

`COCCCNC(=O)c1ccc2c(c1)ncn2-c1ccccc1OC` was tested. Which inhibition did it give?
Its inhibition is -38.2%.

For `CCN(c1ccccc1)S(=O)(=O)c1ccc(N)cc1`, which inhibition is on record?
The inhibition was -137%.

Which inhibition does the source give for `O=C(Cn1nc(Cc2cccnc2)c2ccccc2c1=O)NCC1COc2ccccc2O1` (configuration not stated) here?
Its inhibition is 66.1% (active).

How did the inhibition turn out when `CCC(C)NC(=O)C1CCCN(C(=O)NC2CCCCC2)C1` (configuration not stated) was run?
The inhibition was 19.9%.

Which inhibition does the source give for `CCOc1cc(CN2CCN(C(=O)CC(C)C)CC2)ccc1OC` here?
The inhibition was -24.7%.

Which inhibition does the source give for `CN1CCN(CC(O)COCc2ccc3c(c2)OCO3)CC1` (configuration not stated) here?
Its inhibition is -13.3%.

`O=C(Nc1ccc(Cl)cc1)c1ccsn1` was tested. Which inhibition did it give?
Its inhibition is -4.3%.

For `Cc1cc(Cl)c(S(=O)(=O)NCc2cccnc2)cc1OCC(N)=O`, which inhibition is on record?
The inhibition was -9.2%.

`COC(=O)c1sccc1NC(=O)c1csc2c1CCCC2` was tested. Which inhibition did it give?
The inhibition was 13.7%.

With `C=C(C)COc1ccc(-c2n[nH]c(C)c2-c2ccccc2)c(O)c1` as the compound, how does the inhibition read?
Its inhibition is 26.2%.

For `Cc1nc(Nc2ccc3c(c2)OCCO3)c2nnn(Cc3ccccc3Cl)c2n1`, which inhibition is on record?
Its inhibition is 93.2% (active).

`COC(=O)c1ccc(NC(=O)c2ccco2)cc1` was tested. Which inhibition did it give?
Its inhibition is 24%.

For `O=C(NCc1cccnc1)c1cccnc1Sc1ccc(Cl)cc1`, which inhibition is on record?
The inhibition was 39.9%.

How did the inhibition turn out when `O=C(CN1C(=O)CSc2ncccc21)N1CCOCC1` was run?
Its inhibition is 41.4%.

Which inhibition does the source give for `O=C1c2cccc3cc(Br)cc(c23)C(=O)N1Nc1ccccc1` here?
The inhibition was -74%.

Which inhibition does the source give for `Cc1cc(=O)n(C)c(=O)n1CCCNc1ccccc1` here?
The inhibition was 11.2%.

Which inhibition does the source give for `CCNC(=S)NNC(=O)Cc1ccccc1` here?
The inhibition was 1.3%.

`O=C(CSCc1ccc([N+](=O)[O-])cc1)Nc1cccc(C(=O)Nc2ccccc2C(=O)O)c1` was tested. Which inhibition did it give?
Its inhibition is 93.9% (active).

`Cc1c(NC(=O)CSc2cccc3cccnc23)c(=O)n(-c2ccccc2)n1C` was tested. Which inhibition did it give?
The inhibition was -25.5%.

With `O=C(NC12CC3CC(CC(C3)C1)C2)N1CCCC(CO)C1` (configuration not stated) as the compound, how does the inhibition read?
Its inhibition is 12.4%.

`Cc1cc(C(=O)OCC(=O)c2c(N)n(C)c(=O)n(C)c2=O)c(C)o1` was tested. Which inhibition did it give?
Its inhibition is 15.9%.

`O=C(NCCCCO)C(F)(F)C(F)(F)C(F)(F)C(=O)NCCCCO` was tested. Which inhibition did it give?
Its inhibition is -24.7%.

How did the inhibition turn out when `O=C1CSC(c2cccc(F)c2)N1c1ccc(O)cc1` (configuration not stated) was run?
Its inhibition is 32.7%.

With `CC(=O)N1CSCC1C(=O)O` (configuration not stated) as the compound, how does the inhibition read?
The inhibition was 6.7%.

With `CCCn1c(=O)c(-c2ccccc2)c(O)c2ccccc21` as the compound, how does the inhibition read?
Its inhibition is 1.5%.

Which inhibition does the source give for `COc1ccc(CCn2c(NCCCN3CCOCC3)nc3c2c(=O)[nH]c(=O)n3C)cc1` here?
The inhibition was 16.8%.

For `CC(C)c1ccc(N2CC(C(=O)Nc3nccs3)CC2=O)cc1` (configuration not stated), which inhibition is on record?
Its inhibition is 78.1% (active).

For `COc1ccc(OC)c(C(c2nnnn2C(C)(C)C)N2CCc3ccccc3C2)c1` (configuration not stated), which inhibition is on record?
Its inhibition is 98.9% (active).
